This note sets out measurements from PubChem BioAssay (NCATS).

A number with no mark means an inactive call. Calls of active or inactive are those of the source. Calls come from the whole dose curve; as a rule, active = well fitted curve in the direction sought with a large enough effect; inconclusive = small, poorly fitted or top-dose-only effect, or another doubt; inactive = no such curve, though single readings can be large; an effect the other way counts as inactive or inconclusive.

Alpha-galactosidase (Coffea arabica), sequence (Q42656 whole entry, looked up): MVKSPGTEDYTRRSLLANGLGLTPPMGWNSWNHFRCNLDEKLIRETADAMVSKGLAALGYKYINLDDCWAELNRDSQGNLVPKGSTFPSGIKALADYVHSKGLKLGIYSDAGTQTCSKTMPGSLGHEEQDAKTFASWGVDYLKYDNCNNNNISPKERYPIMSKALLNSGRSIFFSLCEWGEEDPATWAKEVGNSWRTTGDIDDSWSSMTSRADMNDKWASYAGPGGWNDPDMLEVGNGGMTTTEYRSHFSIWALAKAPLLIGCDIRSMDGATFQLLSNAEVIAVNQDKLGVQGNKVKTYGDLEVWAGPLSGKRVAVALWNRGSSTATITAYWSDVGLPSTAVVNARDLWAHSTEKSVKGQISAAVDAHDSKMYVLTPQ

The first test has as its target Alpha-galactosidase (Coffea arabica) (UniProt Q42656). Briefly: Counterscreen for Glucocerebrosidase Inhibitors: qHTS Assay for Coffee Bean alpha-Galactosidase at pH 4.5 (AID 957).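 Note: plate controls were enzyme alone for no effect and no enzyme for full effect.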 To be noted: purified coffee bean alpha-galactosidase, fluorogenic substrate; series mostly up to 76.9 µM; activity change, negative = inhibition: at the top concentration. The method, boiled down: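 Green coffee bean enzyme (2 nM final) was incubated with compounds (0.7 nM to 77 uM) and 4-methylumbelliferyl alpha-D-galactopyranoside (80 uM final) in 50 mM citric acid, 0.005% Tween-20, pH 4.5, 20 min at room temperature; AC50 from Hill fits.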
(The purpose of a counterscreen is to sort out artefacts and off-target activity.)
In the case of `CC(C)C[C@H](NC(=O)[C@@H](O)[C@@H](N)Cc1ccccc1)C(=O)O`, the compound was called inactive. Regarding `COCCc1ccc(OC[C@H](O)CNC(C)C)cc1`, the “activity change, negative = inhibition” value is 0.679%. Regarding `C#CCN1C(C)=C(C(=O)OC)[C@@H](c2cccc([N+](=O)[O-])c2)C(C(=O)OCC)=C1C`, the “activity change, negative = inhibition” value was -8.53%. Still for that read-out and setting: the result for `CCCN1C[C@@H](CSC)C[C@H]2c3cccc4[nH]cc(c34)C[C@@H]21` reads -2.6%; that for `C[C@@H]1O[C@@H](n2cc(F)c(=O)[nH]c2=O)[C@H](O)[C@@H]1O`, 2.5%; that for `CC(C)NC[C@H](O)c1cc(O)cc(O)c1`, -0.482%. On to `Cc1ccc(/C(=C/CN2CCCC2)c2ccccn2)cc1`, for which the “activity change, negative = inhibition” value is -2.8%. As to `CCn1cc(C(=O)O)c(=O)c2cc(F)c(N3CCN[C@@H](C)C3)c(F)c21`, the “activity change, negative = inhibition” value is 0.454%.

Turning to `C[C@@H](C(=O)O)c1ccc(C[C@@H]2CCCC2=O)cc1`, the “activity change, negative = inhibition” value is 3.28%. The same measure, in the same setting: the result for `Cc1cccc([C@@H]2CN(C)CCc3c2cc(O)c(O)c3Cl)c1` reads 0.923%.

In the case of `CN1CC[C@@]2(CCN3CCc4c(oc5ccccc45)[C@@H]3C2)N(C)C1=O`, the “activity change, negative = inhibition” value is 2.97%.

The target is the same in another test. As to the kind of experiment: Counterscreen for Glucocerebrosidase Inhibitors: qHTS Assay for Coffee Bean alpha-Galactosidase at pH 5.9 (AID 998).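 Note: plate controls were uninhibited enzyme for no effect and no-enzyme basal signal for full effect.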 Particulars: coffee bean alpha-galactosidase enzyme assay; series mostly up to 76.9 µM; activity, negative = inhibition: at the top concentration. In outline: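 Green coffee bean enzyme (2 nM final) was incubated with compounds (0.7 nM–77 uM) and 4-methylumbelliferyl alpha-D-galactopyranoside (80 uM) in citrate buffer pH 5.9, 20 min at room temperature. High-pH stop; fluorescence 365/440 nm; AC50 from Hill fits.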
As for `CC[C@]1(C)CC(=O)NC1=O`, the “activity, negative = inhibition” value was -0.16%. In the case of `CC(=O)O[C@@H]1C[C@]2(C)[C@H](C[C@@H](O)[C@H]3[C@@]4(C)CC[C@@H](O)[C@@H](C)[C@@H]4CC[C@@]32C)/C1=C(\CCC=C(C)C)C(=O)O`, the “activity, negative = inhibition” value was 1.65%. In the case of `CSc1nc(N)c2ncn([C@@H]3O[C@@H](COP(=O)(O)OP(=O)(O)OP(=O)(O)O)[C@@H](O)[C@H]3O)c2n1`, the “activity, negative = inhibition” value is -1.5%. Same read-out and setting: the result for `COc1cc([C@@H](O)CO)ccc1OS(=O)(=O)O` reads 0.325%. Regarding `CC(C)C[C@H](NC(=O)[C@@H](O)[C@@H](N)Cc1ccccc1)C(=O)O`, the result was inactive. As for `COCCc1ccc(OC[C@H](O)CNC(C)C)cc1`, the “activity, negative = inhibition” value is -0.674%. On the same count and under the same terms, the result for `CN1CCc2c(cc(O)c(O)c2Cl)[C@H](c2cccc(Cl)c2)C1` reads -3.07%; that for `Fc1ccc(C(c2ccc(F)cc2)N2CCN(C/C=C\c3ccccc3)CC2)cc1`, -4.25%; that for `C#CCN1C(C)=C(C(=O)OC)[C@@H](c2cccc([N+](=O)[O-])c2)C(C(=O)OCC)=C1C`, -6.32%. Consider `C[C@H](Oc1ccc(Oc2cnc3ccc(Cl)cc3n2)cc1)C(=O)O`, for which the “activity, negative = inhibition” value is -0.658%.

In the case of `CCCN1C[C@@H](CSC)C[C@H]2c3cccc4[nH]cc(c34)C[C@@H]21`, the “activity, negative = inhibition” value is -2.73%. On the same count and under the same terms, the result for `O=C(O)CNC(=O)[C@@H](CS)Cc1ccccc1` reads -0.976%; that for `COc1ccccc1OC[C@H](O)CN1CCN(CC(=O)Nc2c(C)cccc2C)CC1`, -0.989%. `C[C@@H]1O[C@@H](n2cc(F)c(=O)[nH]c2=O)[C@H](O)[C@@H]1O`: the “activity, negative = inhibition” value is 4.94%. `CCCCCCCCCC(=O)N[C@@H](CN1CCOCC1)[C@@H](O)c1ccccc1`: the “activity, negative = inhibition” value is -5.34%. `CC(=O)OCC1=C(C(=O)O)N2C(=O)[C@@H](NC(=O)Cc3cccs3)[C@@H]2SC1`: the “activity, negative = inhibition” value is 1.25%.

As to `CCCCCCCCCCCCC/C=C\[C@@H](O)[C@@H](N)CO`, the “activity, negative = inhibition” value is -6.54%.

In the case of `CC(N)=NCCC[C@H](N)C(=O)O`, the “activity, negative = inhibition” value was -2.52%.

As to `Oc1cc(O)cc(/C=C\c2ccc(O)c(O)c2)c1`, the “activity, negative = inhibition” value is -0.672%. The same measure, in the same setting: the result for `CC(=O)N[C@@H](C(=O)O)C(C)(C)SN=O` reads -1.07%.

As for `Cn1c(=O)c2c(nc(/C=C\c3cccc(Cl)c3)n2C)n(C)c1=O`, the “activity, negative = inhibition” value is -1.88%.

Take `O=c1cc(O)cc(/C=C\c2ccc(O)c(O)c2)o1`: the “activity, negative = inhibition” value is -9.52%. On the same count and under the same terms, the result for `CC(C)NC[C@H](O)c1cc(O)cc(O)c1` reads -1.4%; that for `NS(=O)(=O)c1cc2c(cc1Cl)N[C@@H]([C@@H]1C[C@@H]3C=C[C@H]1C3)NS2(=O)=O`, 4.16%. The same measure, in the same setting: the result for `COc1ccc(CCNC[C@H](O)c2ccc(O)cc2)cc1OC` reads -0.943%; that for `COc1cc([C@H](O)C(=O)O)ccc1O`, 0.0938%; that for `Cc1ccc(/C(=C/CN2CCCC2)c2ccccn2)cc1`, -0.486%. Still for that read-out and setting: the result for `C=CCN1CCc2c(cc(O)c(O)c2Br)[C@H](c2ccccc2)C1` reads -2.14%. `CN(C)CC[C@H](c1ccc(Br)cc1)c1ccccn1`: the result was inactive. Turning to `CCn1cc(C(=O)O)c(=O)c2cc(F)c(N3CCN[C@@H](C)C3)c(F)c21`, the “activity, negative = inhibition” value is 1.87%.

With `Cc1ccccc1[C@@H](OCCN(C)C)c1ccccc1`, the “activity, negative = inhibition” value was -1.35%. The same measure, in the same setting: the result for `CC1CCN(CC[C@@H]2CCCN2S(=O)(=O)c2cccc(O)c2)CC1` reads -0.521%; that for `C[C@@H](C(=O)O)c1ccc(C[C@@H]2CCCC2=O)cc1`, 0.671%.

With `O=C1O/C(=C\Br)CC[C@@H]1c1cccc2ccccc12`, the “activity, negative = inhibition” value was 5.4%. Still for that read-out and setting: the result for `Nc1ncnc2c1ncn2[C@@H]1CCCO1` reads -0.984%. Still for that read-out and setting: the result for `C[C@H](N)C1CCC(C(=O)Nc2ccncc2)CC1` (stereo not given in full) reads -1.9%; that for `Cc1cccc([C@@H]2CN(C)CCc3c2cc(O)c(O)c3Cl)c1`, 1.23%; that for `CN1CC[C@@]2(CCN3CCc4c(oc5ccccc45)[C@@H]3C2)N(C)C1=O`, 0.263%. Consider `CCCCC#Cc1nc(N)c2ncn([C@@H]3O[C@@H](C(=O)NCC)[C@H](O)[C@@H]3O)c2n1`, for which the “activity, negative = inhibition” value was -0.389%.
